Measured values taken from PubChem BioAssay.
Active and inactive are the calls of the source.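 How the source made its calls, unless noted: active means inhibition above 20% together with a positive visual image hit; inconclusive means visual image hit but inhibition not above 20%; inactive means no visual image hit.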

Experiments:
[1] = inhibitors of TNFa-induced NFkB p65 translocation, primary screen, imaging, HUVEC, MLSMR starter and 10KST1 sets (AID 438); settings: HUVEC TNFa-induced p65 nuclear translocation; cell count: measured here: nuclei count (cytotoxicity indicator), at 2.08 µM; inhibition: at 2 µM, stronger effect = higher value, 0% TNFa-plus-vehicle, 100% no-TNFa wells;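 further: compound added about 3h40 before a 20 min TNFalpha stimulation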;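 on inhibition: signal is the nuclear over cytoplasmic p65 intensity ratio per well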
[2] = inhibitors of mutant huntingtin aggregation, primary screen, imaging, exon1htt(103Q)mCFP cells, high-content imaging (AID 483;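 active means visual image review flags a hit and inhibition of aggregation exceeds 20%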;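 further: compound exposure lasted 3 days before fixation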;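 on nuclei count: percent of the per-plate median nuclei count of sample wells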); settings: exon1htt(103Q)mCFP cell line, aggregate imaging, at 2 µM; inhibition of aggregation: stronger effect = higher value; nuclei count: measured here: cell count, toxicity
[3] = inhibitors of E-selectin induction by TNFa, primary screen, imaging, HUVEC, immunofluorescence, MLSMR starter and 10KST1 sets (AID 487;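 active means visually confirmed hit in the image check and inhibition above 20%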;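 on inhibition: signal is fraction of cell area covered by stained E-selectin grains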;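 on nuclei count: 100% = median nuclei count of all wells on the same plate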); settings: HUVEC TNFalpha-induced E-selectin immunofluorescence imaging, at 2 µM; inhibition: stronger effect = higher value; nuclei count: measured here: cell number, toxicity
[4] = molecular target: Voltage-gated potassium channel subunit beta-2 (Rattus norvegicus) (UniProt P62483); assay: KvBeta enzyme negative modulators, primary screen, biochemical, NADPH fluorescence (AID 622;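 active means fluorescence slope higher than the sample average by over 3 SD, cut at about -0.22 in these data, passing the limit was not always enough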;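 further: slope of raw intensity against log time taken from 70 to 1610 s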); settings: recombinant KvBeta, 4-cyanobenzaldehyde reduction, at 10 µM, stronger effect = higher value
[5] = molecular target: Voltage-gated potassium channel subunit beta-2 (Rattus norvegicus) (UniProt P62483); assay: KvBeta positive modulators, primary screen, biochemical, NADPH fluorescence (AID 623;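 active means NADPH fluorescence slope more negative than the mean of all samples by about 3 SD, 99.7% confidence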;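 further: fluorescence intensity change per second fitted from 20 to 320 s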); settings: Recombinant KvBeta, NADPH fluorescence decrease slope, 10 min; at 10 µM; stronger effect = lower value
[6] = molecular target: Alpha-2C adrenergic receptor (Homo sapiens) (UniProt P18825); assay: modulators of alpha2C/GIRK thallium flux, primary screen, cell-based, HEK293 alpha2C/GIRK1/2 (AID 624;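 active means fluorescence slope after compound addition differing from the mean of all screened samples at 99.7% confidence, in either direction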;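 further: slope of fluorescence ratio to pre-addition baseline per second over 15 to 24 s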); settings: thallium flux BTC fluorescence, at 10 µM, actives lie on both sides
[7] = inhibitors of Sendai virus-induced IRF3 signaling, primary screen, TLR/RLR signaling modifier project, cell-based, Sendai virus stimulus, luciferase, 10K MLSCN set (AID 602276;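 active means inhibition at or above 50% at 10 µM; inactive means inhibition below 50%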;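 further: firefly luciferase from ISG56 promoter only with Renilla not read in this screen; 0% = Sendai virus plus DMSO and 100% = medium plus DMSO without virus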); settings: HEK293 RL24 IRF3 luciferase reporter, at 10 µM, stronger effect = higher value
[8] = inhibitors of poly I:C-induced TLR3 signaling, primary screen, cell-based, poly I:C stimulus, luciferase, 10K MLSCN set (AID 602277;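 active means inhibition of the reporter signal at or above 50%; inactive means inhibition below 50%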); settings: HEK293-TLR3 RL24 IRF3 luciferase reporter, at 10 µM, stronger effect = higher value

Voltage-gated potassium channel subunit beta-2 (Rattus norvegicus), sequence (P62483 whole entry, looked up): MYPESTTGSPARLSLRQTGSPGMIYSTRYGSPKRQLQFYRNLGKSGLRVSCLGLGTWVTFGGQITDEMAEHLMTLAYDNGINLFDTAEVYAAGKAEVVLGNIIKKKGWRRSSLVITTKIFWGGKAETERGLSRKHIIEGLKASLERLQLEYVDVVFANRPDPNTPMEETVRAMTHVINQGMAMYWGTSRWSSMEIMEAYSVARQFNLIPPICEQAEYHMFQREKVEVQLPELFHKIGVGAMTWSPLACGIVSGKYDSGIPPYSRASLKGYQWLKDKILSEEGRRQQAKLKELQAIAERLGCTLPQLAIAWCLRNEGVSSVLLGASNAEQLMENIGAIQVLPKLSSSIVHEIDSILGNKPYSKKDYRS
Alpha-2C adrenergic receptor (Homo sapiens), sequence (P18825 whole entry, looked up): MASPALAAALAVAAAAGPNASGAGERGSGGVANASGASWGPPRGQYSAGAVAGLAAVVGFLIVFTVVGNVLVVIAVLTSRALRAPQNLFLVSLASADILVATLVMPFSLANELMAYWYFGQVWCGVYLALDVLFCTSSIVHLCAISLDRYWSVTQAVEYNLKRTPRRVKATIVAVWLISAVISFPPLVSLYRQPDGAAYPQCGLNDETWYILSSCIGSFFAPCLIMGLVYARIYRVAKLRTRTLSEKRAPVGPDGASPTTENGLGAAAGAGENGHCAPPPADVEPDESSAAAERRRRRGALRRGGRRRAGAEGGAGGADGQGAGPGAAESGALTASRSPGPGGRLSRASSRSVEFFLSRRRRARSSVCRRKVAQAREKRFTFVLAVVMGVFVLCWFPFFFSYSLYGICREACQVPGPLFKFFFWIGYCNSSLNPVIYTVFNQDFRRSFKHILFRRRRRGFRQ

Row | Structure (SMILES) | cell count [1] | inhibition [1] | inhibition of aggregation [2] | nuclei count [2] | inhibition [3] | nuclei count [3] | fluorescence slope [4] | NADPH fluorescence slope [5] | slope [6] | inhibition [7] | inhibition [8]
1 | O=S(=O)(NCc1ccc(Cl)cc1)c1cnc[nH]1 | 468 | 5% (inactive) | -5.7% (inactive) | 96.7% | -182% (inactive) | 129% | -0.538 (inactive) | -2e-05 (inactive) | 0.00614 (inactive) | -8.39% (inactive) | -18.3% (inactive)
2 | CC(=O)N(C)C1(c2nnnn2CCOC(=O)Nc2ccc(Cl)cc2)CCCCC1 | 498 | 4.3% (inactive) | 5.4% (inactive) | 107% | -33.3% (inactive) | 105% | -0.398 (inactive) | -3.1e-05 (inactive) | 0.00444 (inactive) | 1.79% (inactive) | 20.6% (inactive)
3 | CN(C)c1nc(N)nc(-c2nc3ccccc3s2)n1 | 824 | -2.1% (inactive) | -13.6% (inactive) | 97.7% | -96.9% (inactive) | 122% | -0.489 (inactive) | -2.4e-05 (inactive) | 0.00639 (inactive) | -26% (inactive) | -41.6% (inactive)
4 | O=C(CNC(=O)c1ccccc1C(=O)O)c1ccccc1 | 653 | 1.8% (inactive) | 9.6% (inactive) | 105% | -147% (inactive) | 124% | -0.42 (inactive) | 1.4e-05 (inactive) | 0.00616 (inactive) | -17.6% (inactive) | -49% (inactive)
5 | Cc1cc(NC(=O)CSc2nc3ccccc3n2CC(=O)N2CCCCC2)no1 | 722 | -2% (inactive) | -15% (inactive) | 108% | -70.8% (inactive) | 119% | -0.475 (inactive) | -4.9e-05 (inactive) | 0.00628 (inactive) | 14.5% (inactive) | 29.1% (inactive)
6 | CC(C)C(=O)Nc1ccc2c(c1)nc1n2CCSC1 | 378 | -2.5% (inactive) | -0.8% (inactive) | 113% | -3.7% (inactive) | 109% | -0.361 (inactive) | 1.9e-05 (inactive) | 0.00311 (inactive) | -12.7% (inactive) | -20.2% (inactive)
7 | CC(=O)N1CCN(S(=O)(=O)c2cccc(C(=O)Nc3ccc4c(c3)CCC4)c2)CC1 | 442 | 10.5% (inactive) | -6.6% (inactive) | 118% | -54.2% (inactive) | 111% | -0.385 (inactive) | -4e-05 (inactive) | 0.00306 (inactive) | 9.87% (inactive) | 1.5% (inactive)
